Sampled rows, rich in hits. Any-hit rate of the full collection: about 2.2%.
Mot1-301 SUMO: inhibitors of SUMOylation pathway: yeast Mot1-301 growth rescue | actives 1% (n = 320,000) | AID 2716 | growth rescue, % at 18.8 µM | S. cerevisiae Mot1-301 growth rescue, ATP luminescence, 38.5C; percent above DMSO median, 100 means doubled;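 active = every valid replicate shows activation above 250% relative to neutral control wells; inactive = the rest, any valid replicate at or below 250%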
JMJD2C inh: human JMJD2C demethylase inhibition | Q9H3R0 | actives 0.069% (n = 330,000) | AID 2099 | GST-JMJD2C(1-420) H3K9me3 demethylation, DELFIA europium | inhibition, % at 2.35 µM;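 active = more than half of a compound's replicate wells show inhibition beyond 50%, single wells judged on their own value; inconclusive = some, but no more than half, of replicates pass 50% inhibition; inactive = no replicate passes 50% inhibition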;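 note: signal counts dimethyl H3K9 product captured on neutravidin plate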
pCIP destab: compounds decreasing mouse p/CIP protein stability | F442A p/CIP-EGFP cells, EGFP fluorescence, 16 h | actives 0.01% (n = 290,000) | decrease of EGFP signal, % at 10 µM | Q05BA5;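 active = EGFP signal decrease of at least 30% at 10 µM or well 3 SD below plate mean, unless failing retest; inactive = the rest, including hits failing retest or dose response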
HDAC3 inhib: human HDAC3 inhibition | O15379 | recombinant HDAC3, fluorogenic peptide/trypsin coupled, fluorescence | inhibition, % at 8.3 µM | actives 0.15% (n = 320,000) | AID 2718; in the data active = inhibition above about 26%, passing the limit was not always enough; inconclusive = no clear call, values can overlap the other calls
PHOSPHO1 block: blocks human PHOSPHO1 phosphatase activity; actives 1.1% (n = 290,000); Q8TCT1; AID 1565; inhibition, % at 13.3 µM; recombinant PHOSPHO1, absorbance phosphatase assay; in the data active = inhibition above about 60%
Target sequence (Q8TCT1 whole entry, looked up): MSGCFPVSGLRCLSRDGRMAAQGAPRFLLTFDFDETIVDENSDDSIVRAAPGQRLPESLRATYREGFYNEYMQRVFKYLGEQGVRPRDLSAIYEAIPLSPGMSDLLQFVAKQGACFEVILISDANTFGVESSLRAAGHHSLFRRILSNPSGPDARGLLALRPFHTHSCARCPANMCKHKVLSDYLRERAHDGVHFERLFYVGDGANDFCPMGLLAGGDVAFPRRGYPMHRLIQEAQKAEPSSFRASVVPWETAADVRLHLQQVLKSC
PvdQ inh: P. aeruginosa PvdQ acylase inhibition; purified PvdQ acylase, fluorescence plate reader; inhibition, % at 10 µM; actives 0.063% (n = 340,000); in the data active = inhibition above about 30%, passing the limit was not always enough; inconclusive = no clear call, values can overlap the other calls
A number is an active result.

Screening COc1ccc(CNc2nc(Cl)c(C#N)s2)cc1 returned Mot1-301 SUMO inactive, JMJD2C inh inactive, pCIP destab inactive, HDAC3 inhib inactive, PHOSPHO1 block inactive and PvdQ inh inactive.
`O=C(c1ccco1)[C@@H]1[C@@H]2C(=O)N(c3ccc(Br)cc3)C(=O)[C@@H]2C2c3ccccc3C=CN21` (some centres undefined) gave pCIP destab inactive, PHOSPHO1 block 68 and PvdQ inh inactive.
O=C(Oc1oc(-c2ccco2)nc1C=Nc1ccccc1)c1ccco1 was read as Mot1-301 SUMO inactive, JMJD2C inh inactive, pCIP destab inactive, HDAC3 inhib 89.7, PHOSPHO1 block inactive and PvdQ inh inactive.
For COCCCNCCCCOc1ccc(Br)cc1C the results were Mot1-301 SUMO 269.3, JMJD2C inh inactive, pCIP destab inactive, HDAC3 inhib inactive, PHOSPHO1 block inactive and PvdQ inh inactive.
Screening Cc1nn(C)c(C)c1NC(=O)COc1ccc(F)cc1Br returned Mot1-301 SUMO inactive, JMJD2C inh inactive, HDAC3 inhib inactive and PvdQ inh inactive.
Screening O=c1ccc(-c2ccc(S(=O)(=O)Nc3cccc([N+](=O)[O-])c3)s2)n[nH]1 returned Mot1-301 SUMO inactive, JMJD2C inh inactive, pCIP destab inactive, HDAC3 inhib inactive, PHOSPHO1 block inactive and PvdQ inh inactive.
`O=C1CC(=O)N(Cc2ccco2)C(=O)N1` gave Mot1-301 SUMO inactive, JMJD2C inh 52.4, pCIP destab inactive, HDAC3 inhib inactive, PHOSPHO1 block inactive and PvdQ inh inactive.
`NC(=O)CSc1nnc(COc2ccccc2)n1Cc1ccco1` gave Mot1-301 SUMO inactive, JMJD2C inh inactive, pCIP destab inactive, HDAC3 inhib inactive, PHOSPHO1 block inactive and PvdQ inh inactive.
NC1=NN=C(c2ccc3c(c2)OCCO3)CS1 was read as Mot1-301 SUMO inactive, JMJD2C inh inactive, pCIP destab inactive, HDAC3 inhib 49, PHOSPHO1 block inactive and PvdQ inh inactive.
CC(C#N)(NC(=O)CN1CCN(S(=O)(=O)c2ccc(Br)cc2Cl)CC1)C1CC1 (centres undefined) was read as Mot1-301 SUMO inactive, JMJD2C inh inactive, HDAC3 inhib inactive and PvdQ inh inactive.
`O=Cc1ccccc1-n1cncn1` gave JMJD2C inh inactive, pCIP destab inactive, HDAC3 inhib inactive, PHOSPHO1 block inactive and PvdQ inh inactive.
Screening COc1ccc(-c2nc3ccccc3c(=O)n2-c2c(C)n(C)n(-c3ccccc3)c2=O)cc1 returned Mot1-301 SUMO inactive, JMJD2C inh inactive, pCIP destab inactive, HDAC3 inhib inactive, PHOSPHO1 block inactive and PvdQ inh inactive.
`C=CCC1(CC=C)CCCN1C(=O)c1cc(COc2cccc(OC)c2)on1` gave Mot1-301 SUMO inactive, JMJD2C inh inactive, pCIP destab inactive, HDAC3 inhib inactive, PHOSPHO1 block inactive and PvdQ inh inactive.
`CC(=O)C1=C(C)Nc2cc(C(F)(F)F)ccc2S1` gave Mot1-301 SUMO inactive, JMJD2C inh inactive, pCIP destab inactive, HDAC3 inhib inactive, PHOSPHO1 block 96 and PvdQ inh inactive.
`COc1ccccc1CNC(=O)c1sccc1-c1ccccc1` gave Mot1-301 SUMO inactive, JMJD2C inh inconclusive, pCIP destab inactive, HDAC3 inhib inactive, PHOSPHO1 block inactive and PvdQ inh inactive.
For CCOC(=O)CC(=O)CSc1nc2c(cc1C#N)CCCCCC2 the results were Mot1-301 SUMO inactive, JMJD2C inh inactive, pCIP destab inactive, HDAC3 inhib inactive, PHOSPHO1 block 75.8 and PvdQ inh inactive.
Screening O=c1[nH]c2c(c(=O)[nH]1)CCC2 returned Mot1-301 SUMO inactive, JMJD2C inh inactive, pCIP destab inactive, HDAC3 inhib inactive, PHOSPHO1 block inactive and PvdQ inh inactive.
For CC1=NC(=O)C(N=Nc2cccc(O)c2)N1c1ccccc1 (centres undefined) the results were Mot1-301 SUMO inactive, JMJD2C inh inactive, pCIP destab inactive, HDAC3 inhib inactive, PHOSPHO1 block 95.0 and PvdQ inh inactive.
FC(F)(F)c1ccc(Nc2nnnc3ccccc23)cc1 was read as Mot1-301 SUMO inactive, JMJD2C inh inactive, pCIP destab inactive, HDAC3 inhib inactive, PHOSPHO1 block 60.9 and PvdQ inh inactive.

High-throughput results from PubChem.
